Test results: PubChem BioAssay (NCI)
Compounds without any hit were thinned out: in the full panel of roughly 83,000, 20% have a hit.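 Compound tested at a single concentration for 48 hours in 96-well plates; a percent growth value below 10 was scored as active.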 The source made the active and inactive calls.

Legend:
Test in all cases: NCI-60 one-dose screen, 48 h (100 = growth as untreated, 0 = no growth, -100 = all killed)
Conditions in all cases: 10 µM unless noted
SR leukemia = system: SR leukemia
RPMI-8226 leukemia = system: RPMI-8226 leukemia
OVCAR-8 ovarian = system: OVCAR-8 ovarian
OVCAR-5 ovarian = system: OVCAR-5 ovarian
OVCAR-4 ovarian = system: OVCAR-4 ovarian
SK-OV-3 ovarian = system: SK-OV-3 ovarian
IGROV1 ovarian = system: IGROV1 ovarian
OVCAR-3 ovarian = system: OVCAR-3 ovarian
HS 578T breast = system: HS 578T breast
NCI/ADR-RES ovarian = system: NCI/ADR-RES ovarian
T-47D breast = system: T-47D breast
BT-549 breast = system: BT-549 breast
MDA-MB-435 melanoma = system: MDA-MB-435 melanoma
SW-620 colon = system: SW-620 colon
MCF7 breast = system: MCF7 breast
HCT-116 colon = system: HCT-116 colon
HCC-2998 colon = system: HCC-2998 colon
KM12 colon = system: KM12 colon

Measured: growth

COc1cc(/C=C/C(=O)c2ccc(NC(=O)CSc3nnc(-c4ccc(-c5nc6ccc(Cl)cc6[nH]5)cc4)o3)cc2)cc(OC)c1OC
inactive: SR leukemia 48.4% | RPMI-8226 leukemia 108% | OVCAR-8 ovarian 98% | OVCAR-5 ovarian 91.3% | OVCAR-4 ovarian 102% | SK-OV-3 ovarian 99% | IGROV1 ovarian 88.3% | OVCAR-3 ovarian 84.1% | HS 578T breast 90.9% | NCI/ADR-RES ovarian 84.3% | T-47D breast 106% | BT-549 breast 85.6% | MDA-MB-435 melanoma 24.1% | SW-620 colon 87.4% | MCF7 breast 91.8% | HCT-116 colon 90.5% | HCC-2998 colon 96.3%

Cn1ccnc1C(=O)/C=C/C=C/c1ccc(C(=O)Nc2ccc(F)cc2)cc1
active: RPMI-8226 leukemia -5.49% | OVCAR-3 ovarian 5.1% | MDA-MB-435 melanoma 4.45% | SW-620 colon -2.98% | HCT-116 colon -36.3%
inactive: SR leukemia 10.8% | OVCAR-8 ovarian 13.6% | OVCAR-5 ovarian 33.7% | OVCAR-4 ovarian 45.7% | SK-OV-3 ovarian 67.1% | IGROV1 ovarian 10.5% | HS 578T breast 39.1% | NCI/ADR-RES ovarian 26.7% | T-47D breast 28.2% | BT-549 breast 36.3% | MCF7 breast 13.3% | HCC-2998 colon 66.4% | KM12 colon 17.1%

COc1ccc2c(c1)c(CC(=O)[Se]CCC#N)c(C)n2C(=O)c1ccc(Cl)cc1
inactive: RPMI-8226 leukemia 50.9% | OVCAR-5 ovarian 29% | OVCAR-4 ovarian 31.6% | SK-OV-3 ovarian 22.3% | T-47D breast 66.7% | HCC-2998 colon 75.6%
active: SR leukemia 4.36% | OVCAR-8 ovarian 6.32% | IGROV1 ovarian -55.6% | OVCAR-3 ovarian -30.7% | HS 578T breast -14.2% | NCI/ADR-RES ovarian -1.67% | BT-549 breast -59.8% | MDA-MB-435 melanoma -13.4% | SW-620 colon 2.84% | MCF7 breast 2.34% | HCT-116 colon -16.9%

N/C(=N\C(N)=N\c1nc2ccccc2s1)c1ccncc1Cl
inactive: SR leukemia 39.4% | RPMI-8226 leukemia 11.6% | OVCAR-8 ovarian 49% | OVCAR-5 ovarian 61.1% | OVCAR-4 ovarian 104% | SK-OV-3 ovarian 41.8% | IGROV1 ovarian 34.2% | OVCAR-3 ovarian 19.8% | HS 578T breast 35.7% | NCI/ADR-RES ovarian 25.2% | T-47D breast 55.4% | BT-549 breast 43.8% | SW-620 colon 24.1% | MCF7 breast 75.6% | HCT-116 colon 23.3% | HCC-2998 colon 76.6%
active: MDA-MB-435 melanoma 6.13%

Nc1ncc(-c2ccc3ncnc(N4CCc5cc(F)c(F)cc54)c3c2)cn1
inactive: SR leukemia 23.9% | OVCAR-8 ovarian 33.3% | OVCAR-5 ovarian 38.1% | OVCAR-4 ovarian 43.9% | OVCAR-3 ovarian 26.3% | NCI/ADR-RES ovarian 35.8% | BT-549 breast 12.3% | MDA-MB-435 melanoma 30.2% | SW-620 colon 54.4% | MCF7 breast 14.4% | HCT-116 colon 28.9% | HCC-2998 colon 31.9% | KM12 colon 45.3%
active: RPMI-8226 leukemia 4.99% | SK-OV-3 ovarian 9.09% | IGROV1 ovarian -6.07% | HS 578T breast -15.4% | T-47D breast 4.14%

COC(=O)c1ccc(NC2=C/C(=N/S(=O)(=O)c3ccc(C(=O)O)cc3)c3ccccc3C2=O)cc1
active: SR leukemia 0.0887% | RPMI-8226 leukemia 2.88% | OVCAR-8 ovarian 9.15% | OVCAR-4 ovarian -56.5% | OVCAR-3 ovarian -28.6% | HS 578T breast -13.6% | NCI/ADR-RES ovarian 4.23% | T-47D breast 4.9% | MDA-MB-435 melanoma -93.1% | SW-620 colon -30% | MCF7 breast -58.2% | HCT-116 colon 5.32%
inactive: OVCAR-5 ovarian 18.8% | SK-OV-3 ovarian 106% | IGROV1 ovarian 11.3% | BT-549 breast 84.2% | HCC-2998 colon 105% | KM12 colon 51.1%

O=S(=O)(Oc1ccc(-c2nnc(Nc3ccccc3)s2)cc1)C(F)(F)C(F)(F)C(F)(F)C(F)(F)C(F)(F)C(F)(F)F
inactive: SR leukemia 19.5% | RPMI-8226 leukemia 105% | OVCAR-8 ovarian 107% | OVCAR-5 ovarian 93.3% | OVCAR-4 ovarian 107% | SK-OV-3 ovarian 108% | IGROV1 ovarian 107% | OVCAR-3 ovarian 108% | HS 578T breast 98.4% | NCI/ADR-RES ovarian 103% | T-47D breast 104% | BT-549 breast 112% | MDA-MB-435 melanoma 103% | SW-620 colon 103% | MCF7 breast 90.7% | HCT-116 colon 109% | HCC-2998 colon 105% | KM12 colon 102%

O=C(NNc1nc2cc(F)ccc2n2c(CN3CCCC3)ccc12)c1cnccn1
inactive: RPMI-8226 leukemia 20.6% | OVCAR-8 ovarian 13.9% | OVCAR-5 ovarian 33.5% | OVCAR-4 ovarian 14.1% | SK-OV-3 ovarian 16.8% | IGROV1 ovarian 13.8% | HS 578T breast 68.1% | T-47D breast 15.4% | BT-549 breast 24.1% | MDA-MB-435 melanoma 34.4% | SW-620 colon 22.3% | HCT-116 colon 11.1% | HCC-2998 colon 35.7% | KM12 colon 20.3%
active: SR leukemia 4.32% | OVCAR-3 ovarian 4.58% | NCI/ADR-RES ovarian 0.656% | MCF7 breast 4.57%

NC(N)=Nc1ccc(Nc2cccc(Nc3ccc(Cl)c(C(F)(F)F)c3)c2)cn1
active: SR leukemia -31.7% | OVCAR-3 ovarian -30.7% | SW-620 colon 5.81% | MCF7 breast 2.25% | HCC-2998 colon 9.32% | KM12 colon -38.3%
inactive: RPMI-8226 leukemia 13% | OVCAR-8 ovarian 44.7% | OVCAR-5 ovarian 73.8% | OVCAR-4 ovarian 45.4% | SK-OV-3 ovarian 77.6% | IGROV1 ovarian 33.4% | HS 578T breast 28.4% | NCI/ADR-RES ovarian 87.5% | T-47D breast 23.8% | BT-549 breast 67.8% | MDA-MB-435 melanoma 30.4% | HCT-116 colon 16.1%

COc1ccc(Cn2cc3c(c2-c2cc(OC)c(OC)c(OC)c2)CCc2c(CN4CCCC4)noc2-3)cc1
active: OVCAR-3 ovarian -16% | NCI/ADR-RES ovarian 9.19% | MDA-MB-435 melanoma -39.2%
inactive: SR leukemia 29% | RPMI-8226 leukemia 21% | OVCAR-8 ovarian 42.5% | OVCAR-5 ovarian 27.9% | OVCAR-4 ovarian 55.2% | SK-OV-3 ovarian 41% | IGROV1 ovarian 29.9% | HS 578T breast 10.3% | T-47D breast 42.9% | BT-549 breast 76% | SW-620 colon 26.4% | MCF7 breast 15.5% | HCT-116 colon 18% | HCC-2998 colon 24.9% | KM12 colon 14.9%

NS(=O)(=O)c1ccc(Nc2nc(N/N=C/c3ccccn3)nc(Nc3ccccc3)n2)cc1
inactive: SR leukemia 12.5% | RPMI-8226 leukemia 36.6% | NCI/ADR-RES ovarian 49%
active: OVCAR-8 ovarian 3.72% | OVCAR-5 ovarian 9.36% | OVCAR-4 ovarian -20.3% | SK-OV-3 ovarian -31.4% | IGROV1 ovarian -30.3% | OVCAR-3 ovarian -15.8% | HS 578T breast -18.8% | T-47D breast -18.4% | BT-549 breast -20.5% | MDA-MB-435 melanoma -84.9% | SW-620 colon -17.8% | MCF7 breast 1.45% | HCT-116 colon -30% | HCC-2998 colon -74.8% | KM12 colon 4.15%

COc1ccc2c(c1)c(-c1cc(N)n3nc(-c4cn(C)c5ccc(OC)cc45)cc3n1)cn2C
active: SR leukemia -12.2% | RPMI-8226 leukemia -0.83% | SW-620 colon -20.6% | HCT-116 colon -4.19%
inactive: OVCAR-8 ovarian 97.9% | OVCAR-5 ovarian 117% | OVCAR-4 ovarian 109% | SK-OV-3 ovarian 134% | IGROV1 ovarian 105% | OVCAR-3 ovarian 117% | HS 578T breast 110% | NCI/ADR-RES ovarian 120% | T-47D breast 96.2% | BT-549 breast 117% | MDA-MB-435 melanoma 112% | MCF7 breast 32.5% | HCC-2998 colon 114% | KM12 colon 96.9%

CS(=O)(=O)Nc1cc(-c2ccc3ncc(C#N)c(N[C@H](CO)c4ccccc4)c3c2)cnc1Cl
active: IGROV1 ovarian 3.75%
inactive: SR leukemia 20.7% | RPMI-8226 leukemia 64.2% | OVCAR-8 ovarian 56.2% | OVCAR-5 ovarian 74.1% | OVCAR-4 ovarian 54% | SK-OV-3 ovarian 81.1% | OVCAR-3 ovarian 24% | HS 578T breast 13.7% | NCI/ADR-RES ovarian 97.8% | T-47D breast 28.3% | BT-549 breast 33.9% | MDA-MB-435 melanoma 47.2% | SW-620 colon 26.6% | MCF7 breast 17.7% | HCT-116 colon 25.7% | HCC-2998 colon 42.1% | KM12 colon 70.2%

COc1ccc(/C=C(/C)c2ccc3ccc(OC)cc3[o+]2)c(O)c1
inactive: SR leukemia 14.9% | RPMI-8226 leukemia 58.4% | OVCAR-8 ovarian 80.5% | OVCAR-5 ovarian 98.5% | OVCAR-4 ovarian 84.5% | SK-OV-3 ovarian 98.6% | IGROV1 ovarian 58% | OVCAR-3 ovarian 35.1% | HS 578T breast 98.7% | NCI/ADR-RES ovarian 45.3% | T-47D breast 69.7% | BT-549 breast 87.9% | MDA-MB-435 melanoma 38% | SW-620 colon 30.1% | MCF7 breast 30.7% | HCT-116 colon 50.7% | HCC-2998 colon 114% | KM12 colon 71.6%

Cc1ccc(-c2cc3nc(C(Cl)Cl)nc(-c4ccco4)n3n2)cc1
active: RPMI-8226 leukemia -29.4% | OVCAR-5 ovarian 2.3% | OVCAR-3 ovarian -36.3% | HS 578T breast -2.05% | NCI/ADR-RES ovarian 3.8% | SW-620 colon 8.55% | MCF7 breast 3.51% | HCT-116 colon 1.68% | HCC-2998 colon -50% | KM12 colon -21.3%
inactive: SR leukemia 82.4% | OVCAR-8 ovarian 18.3% | OVCAR-4 ovarian 36% | SK-OV-3 ovarian 24.2% | IGROV1 ovarian 64.5% | T-47D breast 21.2% | BT-549 breast 86.5% | MDA-MB-435 melanoma 18.1%

COc1c(N2CC3CCCNC3C2)c(F)cc2c(=O)c(C(=O)N/N=C/c3ccc(N(C)C)cc3)cn(C3CC3)c12 (stereo not drawn)
inactive: RPMI-8226 leukemia 62.9% | OVCAR-8 ovarian 87.3% | OVCAR-5 ovarian 95.7% | OVCAR-4 ovarian 90% | SK-OV-3 ovarian 114% | IGROV1 ovarian 58.9% | OVCAR-3 ovarian 51.2% | HS 578T breast 95.8% | NCI/ADR-RES ovarian 81.6% | T-47D breast 95.5% | BT-549 breast 121% | MDA-MB-435 melanoma 94% | SW-620 colon 80.7% | MCF7 breast 44.1% | HCT-116 colon 31.3% | HCC-2998 colon 89.4% | KM12 colon 74.5%
active: SR leukemia -33.5%

N#Cc1c(-c2cccs2)cc(-c2cnccn2)nc1SCC(=O)Nc1ccc(Br)cc1
inactive: SR leukemia 79.5% | RPMI-8226 leukemia 99.5% | OVCAR-8 ovarian 94.6% | OVCAR-5 ovarian 86.7% | OVCAR-4 ovarian 73.8% | SK-OV-3 ovarian 97.6% | IGROV1 ovarian 64.8% | OVCAR-3 ovarian 96.3% | HS 578T breast 68.6% | NCI/ADR-RES ovarian 85.8% | T-47D breast 96.2% | BT-549 breast 65.4% | MDA-MB-435 melanoma 74.4% | SW-620 colon 77.3% | MCF7 breast 66.6% | HCT-116 colon 69% | HCC-2998 colon 99.7% | KM12 colon 97.7%
